Results reported in PubChem BioAssay AID1851 (National Center for Advancing Translational Sciences (NCATS), 2009).
The campaign covered roughly 16,000 compounds. About 4,000 (25%) were called active. Another 26% or so got no clear call; they are omitted. Calls follow the shape of the dose curve; as a rule, active = well fitted curve in the direction sought with a large enough effect; inconclusive = small, poorly fitted or top-dose-only effect, or effect the other way; inactive = no such curve, though single readings can be large or run the other way. These entries were drawn from the full list.

biological target: Cytochrome P450 2C9 (Homo sapiens) (UniProt P11712); assay: Cytochrome panel assay with activity outcomes; settings: recombinant CYP, pro-luciferin dealkylation, luminescence, p450-cyp2c9; series mostly up to 57.1 µM
% is scaled to controls: 0 for no effect and ±100 for the full control effect.

Sequence of Cytochrome P450 2C9 (Homo sapiens) (P11712 whole entry, looked up): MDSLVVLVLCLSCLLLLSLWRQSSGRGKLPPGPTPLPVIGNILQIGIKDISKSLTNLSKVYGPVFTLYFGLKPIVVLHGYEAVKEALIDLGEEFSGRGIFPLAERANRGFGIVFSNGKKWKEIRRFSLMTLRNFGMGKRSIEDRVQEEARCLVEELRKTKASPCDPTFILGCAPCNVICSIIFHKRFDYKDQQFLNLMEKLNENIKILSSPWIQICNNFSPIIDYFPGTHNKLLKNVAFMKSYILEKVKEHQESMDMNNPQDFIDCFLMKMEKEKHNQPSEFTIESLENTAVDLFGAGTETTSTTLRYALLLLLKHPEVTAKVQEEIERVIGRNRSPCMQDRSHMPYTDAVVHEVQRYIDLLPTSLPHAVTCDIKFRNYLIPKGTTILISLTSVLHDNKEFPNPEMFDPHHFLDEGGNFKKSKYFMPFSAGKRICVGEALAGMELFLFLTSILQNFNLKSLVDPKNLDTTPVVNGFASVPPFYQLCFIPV

| Structure (SMILES) | activity, negative = inhibition | AC50 |
| --- | --- | --- |
| Cc1cccc(NC(=S)c2nc3ccccc3s2)c1 | – | inactive |
| Cc1cc(N2CCN(C)CC2)n2nc(-c3ccc(Cl)cc3)nc2n1 | 6.91% [at 11.4 µM] (inactive) | – |
| CN=C(N)/N=C(\N)Nc1cc2ccccc2c2ccccc12 | -14.6% [at 11.4 µM] (inactive) | – |
| O=C(c1cccc(F)c1)N1CCC[C@@]2(CCN(c3ccncc3)C2)C1 | – | inactive |
| COc1ccc(CCNC(=O)C2CCN(S(=O)(=O)c3cccc4nsnc34)CC2)cc1OC | – | inactive |
| CC(Oc1ccc(Cl)cc1)c1ccnn1S(=O)(=O)c1ccccc1 (centres undefined) | – | 7.94 µM (active) |
| COc1ccc(-n2c(=O)c(-c3ccccc3)nc3cncnc32)cc1 | – | inactive |
| O=C(CSc1nc2ccccc2[nH]1)Nc1c(F)cccc1F | – | 12.6 µM (active) |
| Cn1c(CCC(=O)Nc2ccc(N3CCOCC3)cc2)nc(=O)c2ccccc21 | – | inactive |
| CNCCc1ccccn1 | 3.59% [at 25.6 µM] (inactive) | – |
| O=C(/C=C\C=C/c1ccc2c(c1)OCO2)N1CCCCC1 | -34.7% [at 25.6 µM] (inactive) | – |
| Cc1cc(-c2c(C)[nH]n(-c3ccccc3)c2=O)n(-c2ccccc2)n1 | – | 1.58 µM (active) |
| C[C@@H](C(=O)O)/C(=C/c1ccc2c(c1)OCO2)C(=O)O | – | 2.51 µM (active) |
| Cc1ccccc1CN1C2=NCCN2C(=O)C2=C1CCN(Cc1ccccc1)C2 | -1.36% [at 11.4 µM] (inactive) | – |
| CC(=O)[C@H](C(=N)C#N)C(=O)Nc1ccccc1 | 10.8% [at 11.4 µM] (inactive) | – |
| COC(=O)c1sc2ccccc2c1-n1cccc1C(=O)C(=O)Nc1ccc(Cl)cc1 | – | 0.1 µM (active) |
| CC(C)(C)C(=O)OCOC(=O)[C@@H]1N2C(=O)[C@@H](NC(=O)[C@H](N)c3ccccc3)[C@H]2SC1(C)C | – | inactive |
| Cc1ccc(-c2nn(-c3ccccc3)cc2/C=N/NS(=O)(=O)c2ccccc2)cc1 | – | 7.94 µM (active) |
| CCOC(=O)C(C)Sc1ncc(OC)c(Sc2ccc(Cl)cc2)n1 (centres undefined) | – | 2.51 µM (active) |
| Cn1cc(-c2nc3cnc(Oc4ccccc4)nc3n(C)c2=O)c2ccccc21 | – | inactive |
| NCCCCCC(=O)O | – | inactive |
| Cc1noc(C)c1C(=O)N1CCC2(CC1)CCN(c1ccncc1)CC2 | – | 10 µM (active) |
| Cc1cc(N=Cc2c(CO)cnc(C)c2O)c(N=Cc2c(CO)cnc(C)c2O)cc1C.[Zn] | -15.6% [at 11.4 µM] (inactive) | – |
| CC(C)OC(=O)C1=C2SCC(=O)N2C(N)=C(C#N)C1 | – | 8.91 µM (active) |
